Source: PubChem BioAssay
The list is not random: actives were taken first. Their share in the collection is about 7.9%.
KB-3-1 tox – kills parental KB-3-1 adenocarcinoma cells. Potency, µM (highest dose often 46.1 µM), hits mostly cytotoxic. KB-3-1 viability, CellTiter-Glo ATP luminescence, 72 h. AID 1347075. 400,000 tested, 1.4% active; note: nearly all actives have a fitted effect of over 60% in size
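Cells are dispensed, compounds pinned in, plates held at 37 °C for 72 h, then CellTiter-Glo is added and luminescence read after 10 minutes. Cell line: parental KB-3-1 in phenol-red-free DMEM, 10% FBS.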
SW480 rereplic – inducers of DNA re-replication in SW480 colon cancer cells | Potency, µM (highest dose often 46.1 µM), hits mostly activators | AID 624297 | SW480 DNA re-replication, Hoechst DNA content imaging, 48 h | 340,000 tested, 1.8% active; note: nearly all actives have a fitted effect of over 55% in size
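Image-based DNA-content assay: after two days of treatment, nuclei were labelled with the DNA dye Hoechst and imaged, and hits were compounds raising the count of nuclei showing high fluorescence intensity.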
MCF10A rerep – inducers of DNA re-replication in MCF 10A breast cells. MCF 10A DNA re-replication, Hoechst nuclear intensity, 48 h. Potency, µM (highest dose often 46.1 µM), most hits filed as activators. 350,000 tested, 2.9% active. AID 624296; note: nearly all actives have a fitted effect of over 50% in size
KB-V1 MDR tox – kills drug-selected multidrug resistant KB-V1 cells | KB-V1 MDR cells viability, CellTiter-Glo, 72 h | Potency, µM (series often up to 46.1 µM), most hits filed as cytotoxic | 400,000 tested, 3.4% active | AID 1347076; note: nearly all actives have a fitted effect of over 60% in size
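KB-V1, DMEM (no phenol red) + 10% FBS; cpd pin-transferred, titration series; 72 h, 37 degrees C; CellTiter-Glo, luminescence. Data normalized, curve-fit.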
HT1080NT lethal – kills 2HG-producing HT-1080-NT fibrosarcoma cells; HT-1080-NT fibrosarcoma viability, CellTiter-Glo ATP luminescence, 48 h; Potency, µM (doses to about 46.1 µM), most hits filed as cytotoxic; 360,000 tested, 1.6% active;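 note: NT is the 2HG producing partner of a matched IDH1 knockdown line; nearly all actives have a fitted effect of over 55% in size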
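Viability by CellTiter-Glo luminescence after 48 h compound exposure at 37C of HT-1080-NT cells (750/well, RPMI, 5% FBS). % activity scaled between DMSO wells and medium-only wells, then curve-fitted and categorized by curve class.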
HT1080 IDH1KD tx – toxicity to HT-1080 IDH1 knockdown cells (counter line); HT-1080 IDH1 knockdown viability, ATP luminescence, 48 h; Potency, µM (series often up to 46.1 µM), actives largely listed as cytotoxic; 360,000 tested, 2% active
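Cytotoxicity counter-line: IDH1KD HT-1080, 48 h, CellTiter-Glo. Curves classed by r2, magnitude and activity.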
Numbers stand for hits; n = inactive; u = inconclusive; x = no result shown; [ ] = another dose, or the depositor's remark. Calls come from the whole dose curve; as a rule, active = well fitted curve in the direction sought with a large enough effect; inconclusive = small, poorly fitted or top-dose-only effect, or another doubt; inactive = no such curve, though single readings can be large; an effect the other way counts as inactive or inconclusive.

SMILES | KB-3-1 tox | SW480 rereplic | MCF10A rerep | KB-V1 MDR tox | HT1080NT lethal | HT1080 IDH1KD tx
CSc1nc(NCc2ccccc2)c2c3c(sc2n1)CN(C)CC3 | n | n | 23µM | u | u | u
COc1ccccc1-c1cc2nc(-c3ccccc3)cc(N3CCN(C(=O)c4ccoc4)CC3)n2n1 | u | x | x | 9.2µM | n | n
CC(NC(=O)c1ccc(Br)cc1)c1ccccc1 (stereo unspecified) | n | n | u | n | n | n
Nc1nc(=O)n(C2OC(CO)C(O)C2O)cc1F (stereo unspecified) | n | x | x | n | u | n
COc1ccc2oc(=Nc3cc(F)ccc3F)c(C(N)=O)cc2c1 | 7.3µM | u | u | u | u | u
Nc1nnc(SCc2cccnc2)s1 | n | n | n | n | n | n
Cc1cc(C)c(C#N)c(SCC(=O)c2cccs2)n1 | u | n | n | n | n | n
COc1ccc(CC(=O)Nc2cccc(-c3nnc(-c4ccc(C)cc4)o3)c2)cc1OC | n | n | u | 4.1µM | u | u
O=C(O)CCSc1nc2ccccc2n1-c1ccccc1 | n | n | n | n | u | u
COc1ccc(CNS(=O)(=O)CCNCCc2ccccc2)cc1 | n | n | n | n | n | n
C=CCC1(CC=C)CCCN1C(=O)c1cc(COc2ccc(F)c(F)c2)on1 | n | n | n | n | n | n
CCOC(=O)[C@]12CCC=C1N(Cc1ccc3c(c1)OCO3)C(=O)[C@H](CC(=O)NCC13CC4CC(CC(C4)C1)C3)C2 | u | x | x | 23µM | u | u
Cc1cccc(C(CC(=O)NCc2ccco2)c2ccccc2)c1O (stereo unspecified) | n | n | n | n | n | n
CCOC(=O)c1c(NC(=O)Cn2cnc([N+](=O)[O-])n2)sc2c1CCC(C)C2 (stereo unspecified) | n | n | n | n | u | u
O=C(CS(=O)(=O)c1ccccc1Cl)N1CCOCC1 | n | n | n | n | n | n
COc1cc(OC)c2c(-c3cccc(-c4ccc(F)c(Cl)c4)c3)cc(=O)oc2c1 | u | u | 4.61µM | u | u | 16.4µM
COc1ccc(/C=C/c2nc(-c3ccccc3O)n(-c3ccccc3)n2)cc1OC | n | x | x | n | x | x
C=CCc1c(OC(C)=O)c2ccccc2n(C)c1=O | n | n | n | n | n | n
O=C(NC(NC(=S)Nc1c(Cl)cc(Cl)cc1Cl)C(Cl)(Cl)Cl)OCc1ccccc1 (stereo unspecified) | u | u | 13µM | 12µM | u | u
CCOc1ccc(-n2c(-c3ccc(Br)cc3)c[n+]3c2CCCCC3)cc1 | u | n | u | n | 8.2µM | u
Cc1ccc(S(=O)(=O)N2CCCOC2CNC(=O)C(=O)NCCC2=CCCCC2)cc1 (stereo unspecified) | u | n | n | 2.9µM | n | n
COc1ccc(-c2noc(-c3ccc(Cl)cc3[N+](=O)[O-])n2)cc1OC | n | n | n | 18µM | n | n
O=C(COc1ccccc1Cl)NCCCNC(=O)c1cccnc1 | n | n | n | n | 26µM | u
CCCn1cc(S(=O)(=O)c2ccc(OC)cc2)c(=O)c2cc(OC)ccc21 | n | n | n | n | n | n
Cc1cc[n+](CC(=O)c2ccc(F)cc2)cc1 | u | x | x | n | x | x
SMILES | KB-3-1 tox | SW480 rereplic | MCF10A rerep | KB-V1 MDR tox | HT1080NT lethal | HT1080 IDH1KD tx
Cc1ccc(N2CC(C(=O)O)CC2=O)cc1 (stereo unspecified) | n | n | n | n | n | n
Nc1nc(Nc2cccc(C(F)(F)F)c2)nc(C(F)(F)F)n1 | n | n | n | n | u | u
O=C(Nc1cc(C(F)(F)F)ccc1Cl)c1ccncc1 | n | n | n | n | u | n
CCOc1ccc(S(=O)(=O)N2CCN(c3ccccc3F)CC2)c2cccnc12 | n | 16µM | n | u | n | n
O=S(=O)(Nc1ccc(Cc2ccncc2)cc1)c1ccc(Br)s1 | u | n | u | 14.6µM | u | n
Cn1nnnc1Sc1ncnc2scc(Br)c12 | n | 4.6µM | 3.7µM | n | x | x
O=C(N/N=C/c1c(Cl)cccc1Cl)C(=O)NC1CC1 | n | n | n | n | n | n
COc1cc(-c2nc3c(c(C)nn3-c3ccccc3)c3cc(OC)c(OC)cc23)ccc1O | u | n | 13µM | u | n | n
O=c1c(-c2nc3ccccc3s2)cccn1Cc1ccc(Cl)c(Cl)c1 | n | 1.16µM | u | n | n | n
Nc1ncnc2c1ncn2C1OC(CO)C(O)C1N (stereo unspecified) | n | u | u | n | n | n
COc1ccc(CCNC(=O)C2CCN(C(=O)c3ccc(C(C)(C)C)cc3)CC2)cc1OC | n | n | n | n | n | n
OC(CON=C1c2ccccc2-c2ccccc21)CN1CCNCC1 (stereo unspecified) | u | n | u | n | 20.6µM | 23.1µM
COc1ccc(/C=C/C(=O)Nc2cc(C)nn2-c2nc3ccccc3[nH]2)cc1 | u | 18.4µM | u | 16.4µM | n | n
COC(=O)c1cc(O)cc(OC)c1Oc1cc(C)cc(O)c1C(=O)O | u | u | u | n | 23.1µM | u
O=C(/C=C/c1ccncc1)c1ccc(NC(=O)c2ccccc2F)cc1 | u | 4.1µM | 3.7µM | u | 7.3µM | 9.2µM
CC(=O)Nc1ccc(S(=O)(=O)Nc2nc3ccccc3nc2N2CCc3ccccc3C2)cc1 | n | u | n | 9.2µM | n | n
O=c1cc(-c2ccc(O)c(O)c2)oc2ccc3ccccc3c12 | n | u | u | 18.4µM | n | n
Cc1[nH][nH]c(=O)c1C(c1ccc(-c2ccc(F)cc2)o1)c1c(C)[nH][nH]c1=O | n | n | u | n | u | n
CCO[C@H]1OC(C(=O)Nc2ccccc2)=C[C@@H](c2cn(C(C)=O)c3ccccc23)[C@@H]1CCCO | n | n | n | n | n | n
CCN(CC(O)CON=C1c2ccccc2-c2ccccc21)S(=O)(=O)c1ccc(C)cc1 (stereo unspecified) | n | n | u | 18.4µM | n | n
N#CCC(=O)Nc1ccccc1C(=O)O | n | n | n | n | n | n
Cc1nn(-c2ccc(F)cc2)c(Cl)c1/C=C(\CCC(=O)O)c1nc2ccccc2s1 | n | n | 18µM | n | n | n
Cc1cc(C)nc(NC(=NCCc2c[nH]c3ccccc23)NC(=O)Nc2ccc(Cl)cc2)n1 | n | n | n | 8.2µM | n | u
